Lassa entry inh: inhibitors of Lassa virus binding or cell entry. Lassa virus pseudotype entry inhibition, cell reporter. Potency, µM (highest dose often 37.9 µM), actives largely listed as inhibitors. 300,000 tested, 1.2% active. AID 540256; calls by dose curve; tested in HEK293 cells; further: nearly all actives have a fitted effect of over 50% in size
HCV inhibitor: HCV inhibition. Huh7.5.1 HCVcc-Cre infection, luciferase reporter, 44 h. 340,000 tested, 3.4% active. Potency, µM (doses to about 41.8 µM), actives largely listed as inhibitors; active means well fitted inhibition curve with a large enough effect; inconclusive means small, poorly fitted or top-dose-only effect, or another doubt; inactive means no such curve, though single readings can be large or run the other way
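Reporter virus HCVcc-Cre (~0.5 moi) infects cells exposed to compound; seeding density 1,000 cells/well with 4 h settling beforehand. Luminescence, 15 sec read, taken 44 h post-infection following a 15 min RT substrate incubation.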
Cycloheximide cs: affects cycloheximide protein synthesis inhibition readout, counter-screen | cell reporter, cycloheximide protein synthesis inhibition counterscreen | max response, % | 300,000 tested, 12% active; in the data active means max response mostly above about 13%, no sharp cut-off; inactive means mostly below about 14%; further: read at 38.3 µM for the half of the compounds with a filed dose
FMDV inh: antivirals against foot and mouth disease virus; FMDV antiviral cell-based qHTS; Potency, µM (series often up to 57.9 µM), most hits filed as inhibitors; 410,000 tested, 1.2% active; AID 1159524; calls by dose curve; tested in HEK293T cells; further: read-out not given here; nearly all actives have a fitted effect of over 45% in size
Shiga inhibitor: Shiga toxin inhibition. Vero cells, Shiga toxin protein synthesis inhibition reporter. inhibition, % at 38.7 µM. 290,000 tested, 9.2% active. AID 2315; in the data active means inhibition mostly above about 28%, no sharp cut-off; inactive means mostly below about 43%
Marburg entry inh: blocks Marburg virus binding to or entry into cells; Marburg virus pseudotyped entry inhibition, cell reporter; Potency, µM (doses to about 37.8 µM), usual class: inhibitors; 300,000 tested, 1.8% active; calls by dose curve; tested in HEK293 cells
Numbers stand for hits; – = inactive; ? = inconclusive; · = no result given; [ ] = remark or other dose. This is a sample that favours compounds with a hit; in the whole collection about 13% have one here.

SMILES	Lassa entry inh	HCV inhibitor	Cycloheximide cs	FMDV inh	Shiga inhibitor	Marburg entry inh
O=C(NC1CCc2ccccc21)c1cc(COc2cncc(Cl)c2)on1 (stereo unspecified)	?	12.6µM	56.6	–	66.8	–
O=C(CCCc1ccccc1)N1CCc2ccccc21	?	–	49	·	109	?
CCOC(=O)c1cc(C)n(CCc2cnc[nH]2)c1C	?	–	14.7	–	–	–
CCOc1cc(/C=C2\C(=O)N(c3nc(-c4ccc(Br)cc4)cs3)N=C2c2ccccc2)ccc1O	–	–	–	5.6µM	–	–
Cc1ccc2c(c1)c(C)c(C)n2CC(O)Cn1nnc2ccccc21 (stereo unspecified)	?	?	30.3	–	–	20.6µM
CCOC(=O)/C(C#N)=C\c1ccco1	–	–	–	–	–	–
Cc1ccc(S(=O)(=O)c2nc(Nc3nccs3)sc2Cl)cc1	?	?	–	?	–	?
COc1ccc(C(CC(=O)N2CCCC2)c2c(OC)cc(OC)c3ccc(=O)oc23)cc1 (stereo unspecified)	·	2.8µM	–	–	–	·
Cc1ccc(C)c(-n2c(=O)c(C#N)cc3c(=O)n4ccccc4nc32)c1	–	–	–	–	–	–
FC(F)(F)Oc1ccc(Nc2nc3ccccc3o2)cc1	–	–	33	–	77	–
Cc1cccc2c1OCC/C2=N\NC(=O)COc1ccccc1	–	–	60	–	133	?
CCOC(=O)c1ccc(NC(=S)N(CCCN2CCN(CC)CC2)Cc2ccco2)cc1	?	?	–	–	–	?
Cc1ccsc1C1Nc2ccccc2C(=O)N1O (stereo unspecified)	–	–	20.2	–	46.6	?
CCOc1cc2[nH]c(=O)n(Cc3ccc(C(=O)NCCCN4CCC(C)CC4)cc3)c(=O)c2cc1OCC	–	?	–	–	–	?
COc1cc(/C=N/N2CCOCC2)ccc1OCc1ccc(Cl)cc1	–	–	36.9	–	81.6	–
O=C(Nc1ccc2oc(-c3ccc(Cl)c(Cl)c3)nc2c1)c1ncn[nH]1	?	–	27	–	–	?
COc1ccc(C(=O)/C(=C\c2sccc2C)c2nc3ccccc3o2)cc1	–	–[0.335 µM]	19	·	–	–
CC(CCc1ccccc1)NCC#N (stereo unspecified)	·	–	–	–	–	·
Cc1cn(CC(=O)NCCCc2ccccc2)c(=O)[nH]c1=O	·	2.8µM	·	–	·	·
CC(C)c1cc(CNC(=O)CCc2nnc(CCCCc3ccccc3)o2)on1	·	–	–	–	–	·
Cc1cc(-c2ccccc2N)n[nH]1	–	–	–	–	–	–
CCCc1cc(=O)[nH]c(SCC(=O)Nc2cc(S(=O)(=O)N3CCOCC3)ccc2N(CC)CC)n1	–	–	·	–	·	–
CCCc1nnc(NC(=O)c2nc(S(=O)(=O)Cc3ccc(C)cc3)ncc2Cl)s1	?	?	30	35µM	44	–
CN(C)C(=O)c1ccc2c(c1)N(CC(=O)NCc1ccccc1Cl)C(=O)C1CCCCN21 (stereo unspecified)	–	·	·	–	·	·
COc1ccc(COC(=O)C2=C(C)NC(=O)NC2c2ccccc2F)cc1 (stereo unspecified)	·	?	–	?	·	·
SMILES	Lassa entry inh	HCV inhibitor	Cycloheximide cs	FMDV inh	Shiga inhibitor	Marburg entry inh
COc1ccc(C(=O)O/N=C(\N)c2cccc(C)c2)cc1OC	·	?	36.0	–	45.1	·
Fc1cccc2sc(N3CCOCC3)nc12	?	–	15	–	52	?
CN(C)CCN(C(=O)c1ccc(S(=O)(=O)N2CCc3ccccc32)cc1)c1nc2ccc(F)cc2s1	–	–	–	–	79.3	?
COc1ccccc1NC(=O)Nc1ccc(C(=O)N2CCCCC2)cc1	·	–	27	–	80	·
CCOc1ccc(C(=O)Nc2cccc(C)n2)cc1	?	–	24.5	–	–	8.91µM
C/C=C/C1=CC(=O)C[C@H](c2ccc3c(c2)OCO3)C1	·	–	·	–	·	·
CNC(=O)C1(C)CCN1C(=O)c1ccccc1CCc1ccccc1 (stereo unspecified)	·	·	·	–	·	·
COc1cc(C=O)ccc1OCc1ccc(Cl)nc1	?	–	40.9	–	66.1	?
O=c1c2ccccc2oc2ncccc12	–	–	55.1	–	–	?
COc1ccc(/C=C2/C(=O)N(Cc3ccco3)C(=O)N(C(C)C)C2=O)cc1	–	–	–	–	–	–
O=c1c2ccccc2nnn1Cc1ccc2ccccc2c1	–	–	24.6	–	–	?
Cc1cc(C(=O)NNC(=O)Nc2ccccc2)no1	?	–	–	–	–	–
Cc1cc2nc(-c3ccc[nH]c3=O)[nH]c2cc1C	·	–	–	–	–	·

From PubChem
